# Source: PubChem BioAssay (National Center for Advancing Translational Sciences (NCATS))
# USP2a block = inhibitors of human ubiquitin-specific protease USP2a; O75604; USP2 core, Ub-CHOP2 coupled fluorogenic reporter, 485/531; Potency, µM (doses to about 38.3 µM), inactives show at the top dose activity change, negative = inhibition, actives largely listed as inhibitors; 330,000 tested, 0.01% active;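 further: plate controls were DMSO wells for no effect and full inhibition by NEM control for full effect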
#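 Cell-free coupled assay: 10nM USP2 core preincubated 30min RT with compound in Tris-HCl pH 8.0/CaCl2/CHAPS buffer, then 25nM Ub-CHOP2 and 25nM reporter substrate; fluorescence (Ex 485/Em 531) read after 60min RT, normalized to NEM inhibition, concentration-response curves fitted.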
# Eya2 inh = Eya2 (human) phosphatase inhibition. O00167. 330,000 tested, 0.006% active. AID 488837. recombinant Eya2, OMFP fluorescence dephosphorylation (OMFP is methylfluorescein phosphate). Potency, µM (doses to about 76.9 µM), without a hit: at the top dose activity, negative = inhibition, actives largely listed as inhibitors; further: on the % scale 0 is the no-effect control and ±100 the full control effect
# Target sequence (O00167 whole entry, looked up): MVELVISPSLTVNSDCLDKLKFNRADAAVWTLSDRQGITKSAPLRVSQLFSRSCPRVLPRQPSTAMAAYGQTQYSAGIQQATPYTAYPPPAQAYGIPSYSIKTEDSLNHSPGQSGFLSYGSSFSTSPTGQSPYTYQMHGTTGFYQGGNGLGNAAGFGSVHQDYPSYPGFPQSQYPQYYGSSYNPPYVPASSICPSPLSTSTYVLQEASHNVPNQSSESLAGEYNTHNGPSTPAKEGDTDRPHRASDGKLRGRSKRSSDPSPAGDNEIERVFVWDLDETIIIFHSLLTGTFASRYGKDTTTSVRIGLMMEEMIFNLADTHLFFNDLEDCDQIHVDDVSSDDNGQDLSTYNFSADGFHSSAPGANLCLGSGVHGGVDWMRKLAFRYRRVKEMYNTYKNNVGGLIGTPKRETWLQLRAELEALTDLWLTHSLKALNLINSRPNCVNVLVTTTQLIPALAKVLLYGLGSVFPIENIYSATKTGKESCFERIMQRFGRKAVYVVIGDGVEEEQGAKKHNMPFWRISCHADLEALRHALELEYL
#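 Eya2 (0.2 uM) preincubated 10 min at ambient with compound, then OMFP substrate added at 50 uM; 10 min reaction in 50 mM HEPES pH 7.5, 50 mM NaCl, 5 uM MgCl2, 0.05% BSA, 1 mM DTT. Fluorescence read at Ex 485/Em 525 nm.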
# p53 reactivation = re-activators of mutant p53 | H1299 p53-A138V BP100-luciferase reporter, luminescence, 24 h | Potency, µM (series often up to 92.2 µM), for inactives: top-dose activity change, positive = activation, most hits filed as activators | 320,000 tested, 0.063% active; further: % of control where 0% means no effect; nearly all actives have a fitted effect of over 45% in size
#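 H1299 (p53-null), stable ts p53-A138V + BP100-Luc; 1000 cells/well, Opti-MEM/10% FBS; cpd 4 pt, 1:5; 24 h, 37 deg C, 5% CO2; detection reagent 10 min RT; luminescence.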
# a7 integrin act = activates integrin-mediated alleviation for muscular dystrophy. 350,000 tested, 0.064% active. alpha7betagal myoblasts, beta-gal FDG fluorescence, 48 h. Potency, µM (titrated, usually from 38.3 µM), for inactives: at the top dose activation, hits mostly activators. AID 624291;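 further: 100% = response of the positive control SU9516; nearly all actives have a fitted effect of over 60% in size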
#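 alpha7betagal+/- myoblasts (passage 13, 250/well) treated 48 h at 37C with compounds at 1:260 dilution of DMSO stock. Lysed, then beta-galactosidase activity read as FDG fluorescence (ex 480/em 540) after 30 min, with pre-read for autofluorescence.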
# ClpP mod = qHTS Assay for Activators of ClpP; 340,000 tested, 1.9% active; AID 651965, 2013; ATP-dependent Clp protease proteolytic subunit (Bacillus subtilis (strain 168)), P80244; purified B. subtilis ClpP, FRET peptide cleavage, 20 min; Potency, µM (series often up to 57.5 µM), for the others: at the top dose activity change, negative = active; active means well fitted falling curve with a large enough effect; inconclusive means small, poorly fitted or top-dose-only effect; inactive means no such curve, though single readings can be large or run the other way; further: the source files actives as falling curves though it sought activators and does not explain the sign; nearly all actives have a fitted effect of over 65% in size
# Target sequence (P80244 whole entry, looked up): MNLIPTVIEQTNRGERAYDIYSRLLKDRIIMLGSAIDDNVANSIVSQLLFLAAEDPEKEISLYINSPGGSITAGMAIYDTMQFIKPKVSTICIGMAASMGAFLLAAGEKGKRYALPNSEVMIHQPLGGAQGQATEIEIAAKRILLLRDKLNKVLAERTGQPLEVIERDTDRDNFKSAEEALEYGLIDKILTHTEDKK
#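 Purified B. subtilis ClpP, 10 microg/mL final in Tris/HCl pH8 with KCl, BSA, glycerol and Tween-20, cleaved an Abz/nitrotyrosine-quenched decapeptide. Fluorescence (ex 320, em 430) was read at 0 and 20 min at room temperature. Delta was normalized to 5.8 microM ADEP and DMSO/no-enzyme controls.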
# Mm-Cpn inhibitor = M. maripaludis TRiC chaperonin inhibition; Potency, µM (series often up to 76.9 µM), without a hit: at the highest dose activity, negative = inhibition, most hits filed as inhibitors; 330,000 tested, 0.031% active; purified Mm-Cpn ATPase, ADP Transcreener TR-FRET; further: on the % scale 0 is the no-effect control and ±100 the full control effect; nearly all actives have a fitted effect of over 80% in size
#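 Compound-treated chaperonin, 25 nM final, turns over 10 uM ATP at 37°C for 30 min following a 10 min preincubation; ADP generated competes with ADP-d2 for Eu-cryptate antibody, lowering FRET.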
# * hit, by the source's call; u = inconclusive; x = not tested or not shown; [ ] = remark or other dose. This excerpt belongs to a sample that is enriched for hits. Unless noted, the call rests on the fitted dose curve; in most records, active means well fitted curve in the direction sought with a large enough effect; inconclusive means small, poorly fitted or top-dose-only effect, or another doubt; inactive means no such curve, though single readings can be large; an effect the other way counts as inactive or inconclusive. Potency means the concentration at half of the fitted maximal effect.
SMILES,USP2a block,Eya2 inh,p53 reactivation,a7 integrin act,ClpP mod,Mm-Cpn inhibitor
CCC1CCc2sc(C(=O)NNC(=O)c3ccncc3)cc2C1 (centres undefined),2.0%,-26.4%,2.4%,21.4%,14.1µM*,-0.4%
C=CCn1c2ccccc2n2nc(C)c(=O)nc12,0.7%,3.1%,-12.1%,1.8%,22.4µM*,-3.0%
COc1cccc(C=Nc2ccccc2C(=O)Nc2ccccc2)c1O,-0.8%,-11.7%,u,-7.4%,22.4µM*,-4.0%
CN(C)c1ccc(/C=C/c2cc3ccccc3c[n+]2C)cc1,x,x,x,x,-1.8%,x
CC(Oc1ccccc1)C(=O)Nc1cccc(-c2nc3ccccc3[nH]2)c1 (centres undefined),3.3%,-13.8%,u,-23.7%,35.5µM*,0.6%
Cc1ccc(S(=O)(=O)N2CCCCC2)cc1NC(=O)c1cc2ccccc2o1,1.0%,-5.8%,-2.9%,5.3%,-10.7%,-21.8%
COc1cc2[nH]c(=O)n(CCCC(=O)NCCc3ccccc3)c(=O)c2cc1OC,3.8%,0.1%,10.4%,1.7%,-0.9%,0.6%
CCO/C=C1\C(=O)N(c2ccccc2)C(=O)c2ccccc21,2.3%,4.5%,0.3%,7.2%,31.6µM*,-0.2%
Cc1oc(C(=O)O)cc1COc1ccc2c3c(c(=O)oc2c1)CCC3,-0.2%,2.8%,20.3%,34.5%,28.2µM*,0.1%
COc1ccc(C(c2nnnn2CC2CCCO2)N2CCC(C(N)=O)CC2)cc1 (centres undefined),-0.4%,-15.6%,-3.9%,-4.5%,28.2µM*,-0.9%
C#CCSc1nnc(-c2c[nH]c3ccccc23)n1C,2.4%,16.4%,8.6%,22.7%,0.7%,0.2%
COC(=O)CNC(=O)C1CCN(c2nc(C)cc(C)n2)CC1,3.3%,-2.0%,-10.6%,-28.5%[7.66 µM],31.6µM*,1.4%
COc1cc(Cn2c(=O)oc3ccc(C)cc32)ccc1OCCC(C)C,x,x,x,x,-1.3%,x
COc1cccc(CNC(=O)CCn2nc(C)c3c(C)n(-c4ccccc4)nc3c2=O)c1,x,x,x,x,-9.2%,x
O=C(O)CSc1nc2ccc(Cl)cc2[nH]1,0.6%,3.1%,6.9%,-12.1%,25.1µM*,-1.4%
Cc1ccc(C=Nc2ccccc2C(N)=O)cc1,u,12.2%,u,-22.3%,31.6µM*,-1.2%
CCc1c(C)nc2c(-c3ccccc3)c[nH]n2c1=O,2.5%,-1.8%,x,-36.1%,x,-0.6%
O=C(c1cnc(N2CCCCC2)c2ccccc12)N1CCN(c2cccc(Cl)c2)CC1,x,x,x,x,28.2µM*,x
COc1cccc2[nH]c3c(N4CCC(C)CC4)ncnc3c12,-0.4%,-4.1%,1.0%,0.0%,14.1µM*,-6.9%
CN(C)c1ccc(CC2CCc3ccccc32)cc1 (centres undefined),x,x,x,x,-4.2%,x
CCN(CC)CCCOc1cc2nc(N3CCCN(C)CC3)nc(NC3CCN(C)CC3)c2cc1OC,x,x,x,x,4.4%,x
COc1ccccc1/C=C/c1nc2ccccc2s1,x,x,x,x,-11.4%,x
CCOC(=O)c1sc2nc(N3CCOCC3)c3c(c2c1N)CC(C(C)C)OC3 (centres undefined),-0.3%,4.2%,2.5%,21.8%,-37.3%,-5.0%
CCCCNC(=O)Cc1c(O)c2ccccc2[nH]c1=O,3.8%,37.3%,0.6%,-14.0%,20µM*,2.4%
CCOC(=O)C1=C(C)NC(=O)NC1c1ccc(Br)o1 (centres undefined),-0.4%,2.9%,-5.8%,1.4%,1.5%,-1.3%
SMILES,USP2a block,Eya2 inh,p53 reactivation,a7 integrin act,ClpP mod,Mm-Cpn inhibitor
C=CCSc1nc(C)cc(/C=C\c2ccccc2)c1C#N,-0.1%,11.7%,6.6%,20.4%,28.2µM*,1.1%
COC(=O)c1ccccc1NC(=O)COc1ccccc1[N+](=O)[O-],-4.1%,12.9%,1.3%,-21.6%,x,-0.9%
Cc1ccc2occ(/C=C/C(=O)c3ccccc3O)c(=O)c2c1,0.5%,-4.6%,3.9%,18.5%,15.8µM*,-0.4%
CNc1ccc(C=O)cc1Cl,x,x,x,x,-5.8%,x
C=CCN1CN(S(=O)(=O)c2cccs2)c2nc3ccccc3nc21,1.5%,11.7%,0.0%,-20.2%[7.66 µM],25.1µM*,-0.3%
CCOc1ccc(C2c3c(oc4ccc(C)cc4c3=O)C(=O)N2CCCN(C)C)cc1 (centres undefined),x,x,x,x,0.1%,x
COc1cccc(/C=N/n2c(N)c(S(=O)(=O)c3cccs3)c3nc4ccccc4nc32)c1OC,6.1%,7.1%,-16.5%,8.8%,2.82µM*,2.2%
CCCN1CNc2c(c(=O)[nH]c(=S)n2CCc2c(Cl)cccc2Cl)C1,x,x,x,x,-0.6%,x
Cc1ccc(N2C(N)=NC(N)=NC23CCCC3)c(C)c1,2.2%,7.7%,-2.4%,23.2%,28.2µM*,-0.5%
COc1ccc(CCn2c3c(c(=O)[nH]c2=S)CN(CC(C)C)CN3)cc1OC,x,x,x,x,-2.0%,x
CCN(CC)c1ccc(C(=O)OCc2cc(=O)oc3cc(O)ccc23)cc1,3.5%,-3.2%,2.1%,-41.4%,31.6µM*,-1.2%
COc1cc(OC)c2c(c1)C(=O)OC2c1cc(OC)c(OC)cc1C (centres undefined),x,x,x,x,-0.7%,x
COc1nccnc1NS(=O)(=O)c1ccc(NS(=O)(=O)c2ccc(NC(C)=O)cc2)cc1,0.0%,3.2%,-1.6%,21.1%,1.3%,1.9%
COc1ccc(CNC(=O)CCn2c(=O)[nH]c3ccccc3c2=O)cc1,1.2%,-1.9%,1.0%,2.1%,28.2µM*,1.5%
O=C(O)C1C2C=CC(O2)C1C(=O)NCc1ccc(Cl)cc1 (centres undefined),0.2%,-1.2%,13.4%,20.8%,35.5µM*,2.7%
COc1ccc(CC(=O)N2CCN(c3ccccn3)CC2)cc1,4.8%,-3.3%,7.8%,-7.5%,20µM*,-0.3%
O=C(C[n+]1cccc2cccc(O)c21)c1ccc(Cl)cc1,x,x,x,x,-3.1%,x
NC1C(N)C(N)C1N (centres undefined),x,x,x,x,-1.2%,x
COc1cc2c(cc1NC(=O)CSc1nc3cc(Cl)ccc3s1)oc1ccccc12,4.3%,2.5%,3.2%,-27.3%,5.62µM*,0.5%
CCOc1ccc(S(=O)(=O)NCCc2cn3ccccc3n2)cc1,-1.7%,4.2%,5.3%,u,22.4µM*,0.7%
COCCCNC(=O)C1CCN(c2nc(C)cc(C)n2)CC1,u,22.9%,-4.6%,-8.7%,u,1.0%
